Measurements as given in the supplement of paper PMC10646978.
± gives the standard deviation.

What was measured:
Conditions in all cases: modulator concentration 10 µM
[1] = tested on: RAW-Dual (murine macrophage reporter line); test: NF-kB reporter (SEAP) activity fold change vs agonist alone; higher = enhanced NF-kB activity
Method in brief: (§1)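 In 384-well plates holding 50 000 RAW-Dual murine macrophage reporter cells per well, compound at 10 μM final was pre-incubated for 1 hour at 37 °C, after which a PRR agonist was added overnight. Supernatant SEAP read with QUANTI-Blue at 620 nm absorbance reported NF-κB, and Lucia luciferase read with QUANTI-Luc luminescence reported IRF. Fold change values come from dividing each reporter signal by the mean of agonist-only control wells on the same plate, averaged over replicate plates with propagated errors.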

[2] = tested on: RAW-Dual (murine macrophage reporter line); test: IRF reporter (Lucia luciferase) activity fold change vs agonist alone; higher = enhanced IRF activity
Method in brief: as §1

[3] = tested on: RAW-Dual (murine macrophage reporter line); test: viability score (confluency relative to resting cells, overnight) (fraction); higher = more viable, active = viable (0.7 or more)
Method in brief: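 RAW-Dual macrophages in 384-well plates were exposed overnight to compound at 10 μM final. Confluency was imaged with IncuCyte, and two confluency masks were generated with IncuCyte software over all imaged wells. The viability score is confluency expressed relative to resting cells. Compounds were called viable if both masks exceeded 70% of resting cells.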

[4] = agonist: CpG ODN 1826 0.5 ug/mL

Structure (SMILES)	NF-kB reporter [1, 4]	NF-kB reporter ([1]; agonist: LPS 0.1 ug/mL)	NF-kB reporter ([1]; agonist: MPLA […])	IRF reporter ([2]; agonist: 3'3'-cGAMP 10 ug/mL)	IRF reporter ([2]; agonist: LPS 0.1 ug/mL)	IRF reporter ([2]; agonist: MPLA […])	viability score [3]
Cc1cc(C)n(-c2ccc(=O)n(CCNS(=O)(=O)c3ccccc3F)n2)n1	1.08 ± 0.09	1.08 ± 0.086	0.937 ± 0.049	1.01 ± 0.059	1.2 ± 0.081	1.13 ± 0.11	1 (active)
O=C1C(=Cc2ccncc2)CCC1=Cc1ccncc1	1.03 ± 0.082	0.928 ± 0.08	0.971 ± 0.12	0.993 ± 0.045	1.21 ± 0.17	1.28 ± 0.27	1.01 (active)
COc1ccc(C2N3CC4(C)CN2CC(C)(C3)C4=O)cc1 (configuration not stated)	1.03 ± 0.17	0.973 ± 0.093	0.947 ± 0.082	1.03 ± 0.027	1.32 ± 0.2	1.27 ± 0.15	1 (active)
O=c1cc(-c2ccc(O)c(O)c2)oc2cc(O)cc(O)c12 [Prestw-870]	1.08 ± 0.18	1.21 ± 0.12	2 ± 0.16	0.181 ± 0.0054	0.663 ± 0.14	0.61 ± 0.065	0.995 (active)
O=S(=O)(Nc1nc2ccccc2nc1Nc1ccc2c(c1)OCCO2)c1cccs1	0.985 ± 0.078	1.02 ± 0.065	1.13 ± 0.1	0.85 ± 0.028	1.29 ± 0.2	1.05 ± 0.098	0.99 (active)
CCCc1nn(C)c2c(=O)[nH]c(-c3cc(S(=O)(=O)N4CCN(C)CC4)ccc3OCC)nc12	0.951 ± 0.23	1.03 ± 0.07	1 ± 0.068	0.928 ± 0.036	1.25 ± 0.16	1.37 ± 0.22	0.986 (active)
Cc1cc(CNC(=O)CCc2ccc(C(F)(F)F)cc2)c(C)o1	1.09 ± 0.061	1.01 ± 0.089	0.877 ± 0.038	1.2 ± 0.069	1.14 ± 0.068	1.25 ± 0.33	0.957 (active)
CC(C)(C(=O)O)c1ccc(C(O)CCCN2CCC(C(O)(c3ccccc3)c3ccccc3)CC2)cc1.Cl (configuration not stated)	1.47 ± 0.22	1.28 ± 0.39	1.01 ± 0.067	0.924 ± 0.029	1.05 ± 0.48	1.19 ± 0.09	0.983 (active)
CCS(=O)(=O)c1ccc(-c2ccc(NC(=O)c3cccc(OC)c3OC)cc2)nn1	0.914 ± 0.059	0.977 ± 0.1	1.01 ± 0.1	1.05 ± 0.053	1.2 ± 0.26	1.36 ± 0.4	0.955 (active)
O=C(O)CCc1nc(-c2ccccc2)c(-c2ccccc2)o1	1.05 ± 0.079	0.998 ± 0.066	1.03 ± 0.023	0.931 ± 0.055	0.976 ± 0.12	1.03 ± 0.15	0.991 (active)
O=c1cc(-c2ccc(O)cc2)oc2cc(OC3OC(CO)C(O)C(O)C3O)cc(O)c12 (configuration not stated)	1.14 ± 0.11	1.06 ± 0.072	1.05 ± 0.022	0.911 ± 0.094	0.966 ± 0.05	1.01 ± 0.086	0.998 (active)
CCOC(=O)C1=C(C)NC(C)=C(C(=O)OCC)C1c1ccco1	1.03 ± 0.09	1.01 ± 0.066	1.14 ± 0.087	0.82 ± 0.16	0.999 ± 0.12	0.888 ± 0.28	0.996 (active)
CCN1CCCC1CNC(=O)c1cc(S(=O)(=O)CC)c(N)cc1OC (configuration not stated)	1.69 ± 0.23	1.28 ± 0.32	1.23 ± 0.089	0.819 ± 0.032	0.957 ± 0.29	0.808 ± 0.12	0.994 (active)
CC(C)(C)CC(=O)Nc1nc2ccc(S(C)(=O)=O)cc2s1	0.987 ± 0.12	1.19 ± 0.068	1.25 ± 0.12	0.787 ± 0.033	0.831 ± 0.11	0.779 ± 0.23	0.948 (active)
Cc1nccn1CC1CCc2c(c3ccccc3n2C)C1=O.Cl.O.O (configuration not stated)	0.604 ± 0.09	0.917 ± 0.11	0.765 ± 0.044	0.832 ± 0.025	1.35 ± 0.14	1.01 ± 0.15	0.284 (inactive)
Nc1ncn(C2OC(CO)C(O)C2O)c(=O)n1 (configuration not stated)	2.76 ± 0.66	1.35 ± 0.075	4.3 ± 0.27	0.541 ± 0.026	0.728 ± 0.099	0.714 ± 0.085	0.808 (active)
COc1ccc(OC)c(Nc2nc(-c3c(C)nc4sccn34)cs2)c1	0.853 ± 0.073	0.961 ± 0.1	1.21 ± 0.13	0.925 ± 0.046	1.43 ± 0.094	1.75 ± 0.15	1.01 (active)
COC(=O)c1cc(OC)c(=O)c2c(OC)c(OC)ccc2c1	1.08 ± 0.33	0.981 ± 0.059	0.931 ± 0.1	0.743 ± 0.03	1.02 ± 0.22	0.884 ± 0.088	0.984 (active)
O=C(COc1ccc(Cl)cc1)Nc1ccc(OC(F)(F)F)cc1	1.03 ± 0.069	1 ± 0.078	0.943 ± 0.043	0.989 ± 0.072	0.973 ± 0.1	0.88 ± 0.18	0.993 (active)
CCC(=O)N1c2ccccc2NC2=C(C(=O)CC(c3ccccc3F)C2)C1c1ccc(C)cc1 (configuration not stated)	1.02 ± 0.12	1.07 ± 0.079	1 ± 0.064	0.985 ± 0.043	1.35 ± 0.3	1.07 ± 0.072	1.01 (active)
COC(=O)CSc1ccc2nnc(-c3ccc(F)cc3)n2n1	1.12 ± 0.088	1.1 ± 0.057	1.06 ± 0.023	0.71 ± 0.05	0.719 ± 0.042	0.803 ± 0.069	1 (active)
COc1ccc(C=NNC(=O)C2COc3cc4ccccc4cc3O2)c(O)c1 (configuration not stated)	0.993 ± 0.094	0.966 ± 0.054	0.98 ± 0.079	0.956 ± 0.031	1.31 ± 0.18	1.1 ± 0.15	1.01 (active)
CN(C)CCS(=O)c1ccccc1 (configuration not stated)	0.955 ± 0.08	0.907 ± 0.071	1.16 ± 0.21	0.983 ± 0.038	1.32 ± 0.23	1.39 ± 0.27	1.04 (active)
Cc1cn([C@@H]2C[C@@H](O)[C@H](CO)O2)c(=O)[nH]c1=O	1.12 ± 0.086	0.998 ± 0.054	1.01 ± 0.065	1.09 ± 0.18	0.886 ± 0.04	0.82 ± 0.15	1.01 (active)
Cc1c(OCc2ccc(Cl)cc2)ccc2c(C(F)(F)F)cc(=O)oc12	0.758 ± 0.059	0.94 ± 0.048	1.11 ± 0.17	0.802 ± 0.042	1.06 ± 0.062	1.07 ± 0.094	1.02 (active)
NCCCS(=O)(=O)O	0.883 ± 0.069	1 ± 0.072	0.98 ± 0.024	1.06 ± 0.058	0.978 ± 0.039	0.891 ± 0.12	0.998 (active)
